# In PubChem BioAssay AID2061322 (National Center for Advancing Translational Sciences (NCATS), 2025):
# Records with an inconclusive call do not appear. The source made the active and inactive calls. Calls follow the shape of the dose curve; as a rule, active = well fitted inhibition curve with a large enough effect; inconclusive = small, poorly fitted or top-dose-only effect; inactive = flat fitted curve, though single readings scatter.
# Test: Identification of antibody-drug conjugate (ADC) payloads which are substrates of ATP-binding cassette drug efflux transporters: ABCG2-HEK293-R5 cell line with Ko143
# Details: ABCG2-HEK293-R5 with Ko143, CellTiter-Glo viability, 48 h
# Text: Antibody-drug conjugates (ADCs) feature an antibody recognizing a specific protein joined to a potent toxic payload. Numerous antibody-drug conjugates have received FDA approval; however, clinical resistance arises. Resistance mechanisms include decreased expression or mutation of the antibody target, impaired payload release, or increased expression of ATP-binding cassette (ABC) efflux transporters associated with multidrug resistance. We therefore sought to characterize the interaction of ABC multidrug transporters with ADC payloads. We performed a high-throughput screen with 27 common ADC payloads using cells lines expressing ABC transporters P-glycoprotein (P-gp, encoded by ABCB1) or ABCG2 (encoded by ABCG2). Confirmatory assays were also performed using cells transfected to express P-gp, ABCG2, or MRP1 (encoded by ABCC1). Several commonly used ADC payloads were substrates of P-gp, including calicheamicin gamma1, monomethyl auristatin E, DM1, and DM4. All the pyrrolobenzodiazepines tested - SJG136, SGD-1882, SG2057, and SG3199 - were substrates of P-gp, ABCG2, and MRP1. […] These findings highlight the risk of transporter-mediated resistance with certain ADC payloads and underscore the importance of selecting payloads that evade ABC transporter recognition in future ADC development.
# HEK-293 cells were transfected with empty vector (pcDNA) or vector containing the human ABCB1 (MDR-19), ABCG2 (R-5), or ABCC1 gene (MRP1) and were maintained in EMEM with 2 mg/mL G418 added to maintain transporter expression. The HeLa derivative KB-3-1 and the P-gp overexpressing KB-8-5-11 subline were maintained in DMEM; KB-8-5-11 additionally received 100 ng/mL colchicine. H460 parental cells were obtained from the Division of Cancer Treatment and Diagnosis Tumor Repository, National Cancer Institute at Frederick, MD and were cultured in RPMI. The ABCG2 expressing subline H460 MX20 was generated by selecting H460 cells in 20 nM mitoxantrone. Media in all cases was supplemented with 10% FBS and 1% penicillin-streptomycin. […]
row,SMILES,Potency
1,CC[C@H](C)[C@@H]([C@@H](CC(=O)N1CCC[C@H]1[C@H](OC)[C@@H](C)C(=O)N[C@H](C)[C@@H](O)c1ccccc1)OC)N(C)C(=O)[C@@H](NC(=O)[C@H](C(C)C)N(C)C)C(C)C,0.0169 µM (active)
2,COc1cc2cc(C(=O)N3C[C@@H](CCl)c4c3cc(O)c3ccccc43)[nH]c2c(OC)c1OC,0.015 µM (active)
3,COc1cc2cc(c1Cl)N(C)C(=O)C[C@H](OC(=O)[C@H](C)N(C)C(=O)CCC(C)(C)S)[C@]1(C)OC1[C@H](C)C1C[C@@](O)(NC(=O)O1)[C@H](OC)/C=C/C=C(\C)C2 (stereo partly drawn),0.0017 µM (active)
